A short description of experiment [1]: anti-His antibody binders, primary screen, artefact control for SMM control protein annotation, biochemical, small-molecule microarray, 635 nm fluorescence (AID 1128).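 Further: score merges feature fluorescence with signal-to-noise for each printed compound spot.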 Particulars: anti-His Alexa647 antibody binding, higher = more signal.
In experiment [2] the test system is Human papillomavirus type 1a E7 protein (residues 1-88). The experiment is described as follows: HPV1a E7 small-molecule binders, primary screen, biochemical, small-molecule microarray, residues 1-88, 635 nm (AID 1129). Particulars: small-molecule microarray binding, fluorescence 635 nm; higher = more signal.
Experiment [3] addresses Focal adhesion kinase 1 (Homo sapiens) (UniProt Q05397). The experiment is described as follows: small-molecule microarray binders of FAK, primary screen, biochemical, 635/667 nm fluorescence, BSA, DTT (AID 1130).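 Further: composite of spot emission at 667 nm and signal to noise over triplicate slides.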 The conditions noted are these: PTK2 binding, 635 nm fluorescence, higher = more signal.
In experiment [4] the test system is Fibrinogen (Alexa647-labelled). The experiment is described as follows: fibrinogen binders on compound microarrays, profiling panel, artefact control for SMM control-protein annotation, biochemical, small-molecule microarray, 635/667 nm fluorescence (AID 1131).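 Further: z-score merges 667 nm fluorescence with per-spot signal-to-noise over triplicate slides.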 Particulars: fibrinogen-A647 binding fluorescence, higher = more signal.
For experiment [5], the target named is Follistatin (Homo sapiens) (UniProt P19883). Nature of the experiment: follistatin binders on small-molecule microarrays, primary screen, biochemical, small-molecule microarray, 635/667 nm fluorescence (AID 1132). Particulars: FST binding, 635 nm fluorescence, higher = more signal.
The target in experiment [6] is Fibroblast growth factor 2 (Homo sapiens) (UniProt P09038). The experiment is described as follows: FGF2 binders on small-molecule microarrays, primary screen, biochemical, small-molecule microarray, 635/667 nm fluorescence (AID 1133). Particulars: small-molecule microarray binding, FGF2, fluorescence 635/667; higher = more signal.
Experiment [7] is described as follows: mitochondrial membrane potential change in A549 cells, profiling panel, cell-based, JC-1 fluorescence, basal, 24 h, 100 nL (AID 1138).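 Further: A549 lung adenocarcinoma cells under basal conditions with no added stimulus; test concentration not given here.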 Particulars: higher = more signal.
The next experiment relates to Lefty1. The experiment is described as follows: Lefty1 binders on small-molecule microarrays, primary screen, biochemical, small-molecule microarray, 635/667 nm fluorescence (AID 1139). Particulars: small-molecule microarray binding, fluorescence 635/667; higher = more signal.
Experiment [8] concerns wheat germ agglutinin (Triticum aestivum), Alexa647-labelled. The experiment is described as follows: wheat germ agglutinin binders on compound microarrays, profiling panel, artefact control for SMM control-protein annotation, biochemical, small-molecule microarray, 635/667 nm fluorescence (AID 1140).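 Further: score merges 667 nm feature emission with signal to noise over triplicate slides.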 The conditions noted are these: WGA-A647 binding, 635 nm fluorescence, higher = more signal.

Experiment [9] addresses Luciferin 4-monooxygenase (Photinus pyralis) (UniProt P08659). Nature of the experiment: firefly luciferase enzyme inhibitors, primary screen, biochemical, luminescence, purified enzyme, 2006 set (AID 1141).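 Further: cell-free assay with purified firefly luciferase at 100 ng per well in PBS; test concentration not given here.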 Particulars: SteadyGlo luminescence, 30 min, higher = more signal, called active from +8 up or from −8 down.

The source made the active and inactive calls.

Chain of Follistatin (Homo sapiens) (P19883 whole entry, looked up): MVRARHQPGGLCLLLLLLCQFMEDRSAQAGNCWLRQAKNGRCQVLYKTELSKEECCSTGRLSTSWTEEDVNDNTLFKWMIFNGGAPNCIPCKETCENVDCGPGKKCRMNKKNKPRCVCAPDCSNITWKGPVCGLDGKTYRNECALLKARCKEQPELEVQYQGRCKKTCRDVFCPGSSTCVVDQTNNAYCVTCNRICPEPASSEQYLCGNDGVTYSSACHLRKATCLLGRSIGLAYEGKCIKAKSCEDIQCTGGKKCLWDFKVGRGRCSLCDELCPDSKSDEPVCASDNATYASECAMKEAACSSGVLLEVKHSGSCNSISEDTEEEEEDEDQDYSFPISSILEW
Chain of Luciferin 4-monooxygenase (Photinus pyralis) (P08659 whole entry, looked up): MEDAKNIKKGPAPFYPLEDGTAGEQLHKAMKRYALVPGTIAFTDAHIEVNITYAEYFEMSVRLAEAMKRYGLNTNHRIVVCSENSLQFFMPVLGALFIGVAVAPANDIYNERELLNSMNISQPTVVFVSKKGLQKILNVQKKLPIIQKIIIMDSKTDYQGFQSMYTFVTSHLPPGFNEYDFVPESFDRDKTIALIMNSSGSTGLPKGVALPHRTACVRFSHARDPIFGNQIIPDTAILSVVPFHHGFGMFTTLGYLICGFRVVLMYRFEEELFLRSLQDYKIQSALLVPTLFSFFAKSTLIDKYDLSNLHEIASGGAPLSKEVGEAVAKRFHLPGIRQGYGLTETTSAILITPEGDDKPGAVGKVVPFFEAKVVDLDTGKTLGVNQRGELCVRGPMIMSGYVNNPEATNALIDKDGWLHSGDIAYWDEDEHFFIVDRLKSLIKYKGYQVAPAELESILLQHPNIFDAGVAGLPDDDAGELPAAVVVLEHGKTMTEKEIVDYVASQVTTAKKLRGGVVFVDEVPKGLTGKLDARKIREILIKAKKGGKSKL
Chain of Fibroblast growth factor 2 (Homo sapiens) (P09038 whole entry, looked up): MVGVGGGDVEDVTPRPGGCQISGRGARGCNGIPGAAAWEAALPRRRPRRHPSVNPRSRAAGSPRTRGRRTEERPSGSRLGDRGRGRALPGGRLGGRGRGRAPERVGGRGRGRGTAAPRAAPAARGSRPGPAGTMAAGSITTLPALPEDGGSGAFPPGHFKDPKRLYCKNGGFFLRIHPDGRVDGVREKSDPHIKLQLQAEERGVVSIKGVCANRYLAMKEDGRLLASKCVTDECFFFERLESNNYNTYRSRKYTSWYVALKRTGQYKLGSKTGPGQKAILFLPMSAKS
Chain of Focal adhesion kinase 1 (Homo sapiens) (Q05397 whole entry, looked up): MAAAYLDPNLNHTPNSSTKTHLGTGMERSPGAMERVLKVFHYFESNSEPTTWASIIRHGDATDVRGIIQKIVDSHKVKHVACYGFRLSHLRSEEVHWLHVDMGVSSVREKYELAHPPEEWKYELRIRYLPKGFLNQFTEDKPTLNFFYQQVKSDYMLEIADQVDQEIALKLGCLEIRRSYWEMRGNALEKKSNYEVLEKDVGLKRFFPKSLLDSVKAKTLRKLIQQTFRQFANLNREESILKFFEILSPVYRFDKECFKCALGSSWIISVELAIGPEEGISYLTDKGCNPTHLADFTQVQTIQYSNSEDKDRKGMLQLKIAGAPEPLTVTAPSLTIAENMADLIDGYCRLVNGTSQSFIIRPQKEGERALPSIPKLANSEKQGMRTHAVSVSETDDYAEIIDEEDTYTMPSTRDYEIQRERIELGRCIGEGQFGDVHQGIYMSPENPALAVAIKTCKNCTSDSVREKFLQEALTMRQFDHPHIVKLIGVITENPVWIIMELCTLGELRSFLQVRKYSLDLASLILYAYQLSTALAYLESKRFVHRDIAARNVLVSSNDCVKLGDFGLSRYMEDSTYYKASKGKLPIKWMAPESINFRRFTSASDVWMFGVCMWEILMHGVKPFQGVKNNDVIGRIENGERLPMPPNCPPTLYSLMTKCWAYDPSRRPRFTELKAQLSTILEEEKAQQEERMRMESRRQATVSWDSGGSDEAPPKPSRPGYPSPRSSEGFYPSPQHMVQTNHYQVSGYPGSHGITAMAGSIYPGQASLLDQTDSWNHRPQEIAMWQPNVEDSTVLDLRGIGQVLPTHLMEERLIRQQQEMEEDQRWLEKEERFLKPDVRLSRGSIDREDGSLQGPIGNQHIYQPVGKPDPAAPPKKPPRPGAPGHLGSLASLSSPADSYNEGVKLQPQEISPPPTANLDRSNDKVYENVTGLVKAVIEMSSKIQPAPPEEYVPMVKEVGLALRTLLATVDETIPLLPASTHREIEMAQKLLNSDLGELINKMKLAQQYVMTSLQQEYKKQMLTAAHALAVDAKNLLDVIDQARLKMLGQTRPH

On to `CCOc1cc(C(O)C2C=CC3C(=O)N(C)C(=O)C3N2N2CCCCC2)ccc1O` (stereo not given), for which the composite z-score in experiment [1] is 1; in [2], -0.158; in experiment [3] it was 0.125; in experiment [4] it was 0.498; in experiment [5] it was 0.746; in experiment [6], 0.1. The values for the composite z-score (in the experiment with Lefty1; in experiment [8]) were 0.192 and 0.335, respectively. Besides, the z-score was -0.634 in [7] and -0.906 (inactive) in experiment [9].
Turning to `COc1ccc([Si](C)(C)[C@H]2[C@H](CCn3cc([C@H](O)c4ccccc4)nn3)O[C@@]3(C(=O)N(Cc4cccc(N5C(=O)c6cccc7cccc5c67)c4)c4ccccc43)[C@@H]2C)cc1`, the composite z-score is -0.953 in experiment [1]; -0.859 in experiment [2]; -0.435 in [3]; -0.678 in experiment [4]; -1.64 in [5]; -1.03 in [6]. Moreover, the composite z-score is -1.36 in the experiment on Lefty1 and -0.76 in experiment [8]. Further, the z-score was 0.647 in experiment [7] and 0.119 (inactive) in experiment [9].
Consider `C=C(C(=O)CC[C@H](OC(=O)c1cccnc1)c1ccc(CO)o1)C(C)C`, for which the composite z-score in [1] is -0.109; in experiment [2] it was 1.09; in experiment [3], -0.22; in experiment [4], 0.88; in [5], 0.886; in [6], 0.962. Also, the composite z-score with Lefty1 is 1.04; in experiment [8] it was 0.884. Moreover, the z-score in [7] was -0.559; in experiment [9], -1.55 (inactive).
Turning to `CCCCN1CC=CC23O[C@@H]4C=CCOC(=O)[C@@H]4[C@H]2C(=O)N(CCCO)[C@@H]3C1=O` (stereo not given in full), the composite z-score in [1] was 0.56; in [2], -0.518; in experiment [3] it was -0.609; in experiment [4], -1.28; in experiment [5], -1.45; in experiment [6] it was -0.682. The results for the composite z-score (in the experiment with Lefty1; in [8]) were -0.199 and -0.929, respectively. Moreover, the z-score is -1.08 in [7] and -0.135 (inactive) in experiment [9].
With `O=C1O[C@H](c2ccccc2)[C@H](c2ccccc2)N2[C@H]1[C@@H](C(=O)O)[C@]1(C(=O)Nc3ccccc31)[C@H]2c1ccc(O)cc1`, the composite z-score is -0.585 in [1]; -0.0964 in [2]; 0.133 in experiment [3]; -1.31 in experiment [4]; 0.0111 in [5]; 0.152 in [6]. Moreover, the composite z-score in the experiment on Lefty1 was -0.634; in [8], -0.55. Besides, the z-score in experiment [7] is 0.226; in experiment [9] it was 0.002 (inactive).
Regarding `CO[C@H]1O[C@H](CO)[C@@H](OC(=O)c2ccc(Br)cc2)[C@@H]2OC(=O)[C@@H](Cc3ccc4ccccc4c3)C/C=C/C[C@H](Cc3ccc4ccccc4c3)C(=O)O[C@@H]12`, the composite z-score in [1] is 1.4; in experiment [2] it was 1.2; in [3], 0.337; in experiment [4] it was -0.216; in experiment [5], 0.395; in experiment [6], -0.311. The results for the composite z-score (in the experiment with Lefty1; in experiment [8]) were -0.345 and 0.691, respectively. The values for the z-score in experiment [7] and in experiment [9] were 1.59 and -1.28 (inactive), respectively.
With `O=C1C[C@]2(c3ccc([N+](=O)[O-])cc3)C(=O)N(Cc3ccccc3)c3cc(CO)ccc3[C@H]2N1CC12CC3CC(CC(C3)C1)C2`, the composite z-score in experiment [1] is -1.43; in experiment [2], -0.835; in [3] it was -0.536; in experiment [4], -1.28; in experiment [5], -1.06; in [6], -0.653. In addition, the composite z-score was -1.17 in the experiment with Lefty1 and -0.786 in experiment [8]. Further, the z-score is -0.0834 in [7] and -0.271 (inactive) in [9].
For the compound `Cc1ccc(S[C@]2(C(=O)O)CC(=O)N(Cc3ccccc3Cl)[C@@H]2c2ccc(CO)cc2)cc1`, the composite z-score in experiment [1] is -0.24; in experiment [2] it was -0.558; in experiment [3], -0.299; in experiment [4] it was -0.271; in experiment [5], -0.83; in experiment [6], -0.26. Besides, the composite z-score is -1.26 with Lefty1 and 0.478 in [8]. For the same compound, the z-score in [7] is -0.939; in experiment [9], -0.999 (inactive).
For the compound `COc1ccc([Si](C)(C)[C@@H]2[C@@H](CCn3cc([C@H](O)c4ccccc4)nn3)O[C@]3(C(=O)N(Cc4ccc(N5CCOC5=O)cc4)c4ccccc43)[C@H]2C)cc1`, the composite z-score was 0.551 in [1]; 1.06 in experiment [2]; -0.0646 in experiment [3]; 0.851 in experiment [4]; 1.07 in [5]; 1.04 in [6]. For the same compound, the composite z-score with Lefty1 is 1.14; in experiment [8] it was 0.616. The z-score was 0.708 in [7] and 0.82 (inactive) in [9].
As for `CC(C)N1C(=O)[C@@]2(c3ccc([N+](=O)[O-])cc3)CC(=O)N(C3CCCCC3)[C@@H]2c2ccc(CO)cc21`, the composite z-score in [1] was 0.111; in experiment [2] it was -0.695; in experiment [3], -0.0713; in experiment [4] it was -0.387; in experiment [5], 1.03; in experiment [6], 0.356. For the same compound, the composite z-score with Lefty1 was 0.297; in [8], -0.246. Further, the results for the z-score in experiment [7] and in experiment [9] were -0.24 and 1.1 (inactive), respectively.
Take `COC(=O)[C@@]1(Cc2ccccc2)[C@H]2c3cc(C(=O)N4CCCC4)n(Cc4ccsc4Br)c3C[C@H]2CN1C(=O)c1ccccc1`: the composite z-score in experiment [1] is 1.6; in [2], 1.23; in experiment [3], 0.619; in experiment [4], 0.789; in experiment [5], 0.647; in [6], -0.282. Further, the composite z-score in the experiment with Lefty1 was -0.524; in [8], 1.25. The results for the z-score in experiment [7] and in [9] were 1.88 and 1.79 (inactive), respectively.
Turning to `CCOC(=O)C[C@H]1[C@H](OC(=O)c2ccc(C(=O)c3ccccc3)cc2)[C@@H](NC(=O)c2ccc3ccccc3c2)c2cc(OCCCO)ccc2N1C(=O)c1ccccc1`, the composite z-score in experiment [1] is 0.405; in experiment [2] it was 1.13; in experiment [3] it was 0.287; in experiment [4], 0.73; in experiment [5], 0.599; in experiment [6], 0.436. Besides, the composite z-score with Lefty1 was determined as 1.14; in [8], 1.1. The values for the z-score in experiment [7] and in [9] were 0.315 and -0.204 (inactive), respectively.
`CC[C@H]1C2=C3C(CC[C@H]4C(OCc5ccc(F)cc5C(F)(F)F)OC[C@](C)([C@@H]34)N(C(=O)OC(C)(C)C)C2)C2COC(=O)OCC21` (stereo not given in full): the composite z-score in [1] was 0.0812; in [2] it was 1.17; in experiment [3], 1.55; in [4], 0.979; in [5], 0.432; in [6] it was -1.39. The values for the composite z-score (in the experiment with Lefty1; in [8]) were -0.233 and 0.688, respectively. Besides, the z-score is 1.86 in experiment [7] and -0.198 (inactive) in experiment [9].

The values are drawn from PubChem BioAssay.
